High-throughput results (PubChem)
An excerpt weighted towards active compounds, which were near 1.6% of everything screened.
KCNQ2 enhance – potentiators of rat KCNQ2 potassium channel; B-score at 10 µM; hit rate 0.54% among 310,000; AID 2239; CHO-K1 KCNQ2, FluxOR thallium flux fluorescence; hits give high values; O88943;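 active = fluorescence ratio B-score at least 3 SD of library B-scores, with initial fluorescence B-score within 3 of them, cut at about 5.3 in these data; same plate scores as AID 2156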;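 note: B-score of peak minus minimum over baseline fluorescence ratio after K+ and Tl+ stimulus; positive B-score means potentiation of KCNQ2 with more thallium influx and brighter signal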
Target sequence (O88943 whole entry, looked up): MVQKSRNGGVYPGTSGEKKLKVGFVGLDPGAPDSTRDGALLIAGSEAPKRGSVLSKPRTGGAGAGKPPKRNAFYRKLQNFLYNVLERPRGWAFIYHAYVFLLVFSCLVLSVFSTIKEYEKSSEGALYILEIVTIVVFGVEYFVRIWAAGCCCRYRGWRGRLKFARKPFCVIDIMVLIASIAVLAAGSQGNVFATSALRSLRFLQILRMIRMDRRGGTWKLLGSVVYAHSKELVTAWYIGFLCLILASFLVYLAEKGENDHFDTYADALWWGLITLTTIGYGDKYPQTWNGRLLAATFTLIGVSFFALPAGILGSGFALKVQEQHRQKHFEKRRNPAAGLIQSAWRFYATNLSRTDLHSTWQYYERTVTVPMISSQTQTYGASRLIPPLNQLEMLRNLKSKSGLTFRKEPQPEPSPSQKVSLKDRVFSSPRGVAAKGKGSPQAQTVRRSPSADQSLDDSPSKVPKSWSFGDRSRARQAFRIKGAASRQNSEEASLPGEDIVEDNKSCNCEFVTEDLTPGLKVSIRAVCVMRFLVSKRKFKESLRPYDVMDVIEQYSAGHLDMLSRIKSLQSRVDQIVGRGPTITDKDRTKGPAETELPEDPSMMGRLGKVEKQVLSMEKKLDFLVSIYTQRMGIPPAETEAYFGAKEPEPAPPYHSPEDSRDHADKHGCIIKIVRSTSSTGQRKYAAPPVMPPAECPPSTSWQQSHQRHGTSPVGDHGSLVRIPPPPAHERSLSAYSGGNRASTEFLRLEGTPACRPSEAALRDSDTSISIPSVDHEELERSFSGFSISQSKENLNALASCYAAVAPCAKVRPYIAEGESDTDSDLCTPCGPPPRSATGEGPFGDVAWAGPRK
KCNQ2 inh – inhibitors of rat KCNQ2 potassium channel; CHO-K1 KCNQ2, FluxOR thallium flux, 20 min; hits give low values; O88943; hit rate 1.1% among 310,000; B-score at 10 µM;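 active = fluorescence ratio B-score at most minus 3 library SDs, with starting brightness B-score within 2 library SDs, cut at about -5.5 in these data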
Starred values were filed as active, the others as inactive; i = inactive; nt = no result shown.

SMILES	KCNQ2 enhance	KCNQ2 inh
c1ccc2c(Nc3nc(N4CCOCC4)c4ccccc4n3)cccc2c1	-6.5	-6.5*
Cc1ccc(-c2cc(C(=O)Nc3nccs3)c3ccccc3n2)o1	-5.7	-5.7*
CCN(CC)N=Nc1ccc(S(=O)(=O)Nc2nc(C)cc(C)n2)cc1	2.1	i
CN(C)c1cccc(C(=O)OCC(=O)Nc2ccccc2-c2ccccc2)c1	0.47	i
CN(c1ccccc1)S(=O)(=O)c1cc(Cl)ccc1Cl	nt	i
O=C(CN(Cc1ccco1)S(=O)(=O)c1cccs1)Nc1ccccc1C(F)(F)F	-7	-7*
Nc1cc(N)nc(SCC(=O)NCCC2=CCCCC2)n1	0.09	i
CN1CCN(S(=O)(=O)c2cccs2)CC1	0.11	i
Cc1ccc(C(=O)Nc2ccccc2-c2ccccc2)cc1[N+](=O)[O-]	nt	i
Cc1cccc(OCCOC(=O)c2c(-c3ccccc3)noc2C)c1	nt	i
O=C(Nc1ccccc1C(=O)NC(Cc1ccccc1)C(=O)NC1CCCCC1)c1ccccc1 (centres undefined)	-7.2	-7.2*
COc1cccc(NC(=O)CN(C)C(=O)/C=C/c2ccc3ccccc3n2)c1	0.63	i
CC1CN(c2nc3ccccc3nc2C(C#N)C(=O)OC2CCCCC2)CC(C)O1 (centres undefined)	-5.9	-5.9*
COC(=O)c1ccc2c(=O)n(CCN3CCOCC3)c(SCC(=O)Nc3ccccc3Cl)nc2c1	-6.2	-6.2*
Cc1cccc(-n2c(CNC(=O)c3ccccc3)nnc2SCC(=O)Nc2nccs2)c1	0.35	i
O=S(=O)(c1cccc(-c2n[nH]c(=S)n2C2CCCC2)c1)N1CCOCC1	1.3	i
COC(=O)c1ccc([C@H](NC(=O)c2ccco2)[C@]2(C)C[C@H]2C2CCCCC2)cc1	-6	-6*
O=C(CN1C(=O)NC2(CCOc3ccccc32)C1=O)c1ccc[nH]1 (centres undefined)	2.6	i
Clc1ccccc1Cc1noc(CN2CCN(c3cnccn3)CC2)n1	nt	i
COc1ccc(C(=O)N=C2SC3CS(=O)(=O)CC3N2c2ccc(N(C)C)cc2)cc1OC (centres undefined)	nt	i
COC(=O)Cn1c2ccc(OC)cc2c2nc3ccccc3nc21	-5.7	-5.7*
CCCN(CCC)C(=O)Cn1c(=O)c2ccccc2n2c(=S)sc(-c3ccccc3C)c12	-6.8	-6.8*
Cc1ccc2c(C)c(C(=O)N3CCC(O)(c4ccccc4)CC3)oc2c1C	-5.9	-5.9*
Cc1occc1C(=O)N1CCC2(CCCN(Cc3ccc(F)c(F)c3)C2)C1 (centres undefined)	nt	i
COc1ccc(-c2csc3ncnc(N4CCN(c5cccc(Cl)c5)CC4)c23)cc1	-6.1	-6.1*
SMILES	KCNQ2 enhance	KCNQ2 inh
Cc1cc(S(=O)(=O)N2CCN=C2c2ccccc2)c(Cl)cc1Cl	1.6	i
CCc1ccc(N2C(=O)CN(Cc3cccs3)C2=S)cc1	1.6	i
CCN(C(=O)COC(=O)c1ccc(Cl)cc1N)C1CCCCC1	-6.4	-6.4*
CCc1ccc2nc3sc(C(=O)O)cc3cc2c1	1.3	i
O=C(Nc1cccc(Cl)c1Cl)C1CCN(C(=O)c2cccs2)CC1	nt	i
CC(=O)/C(CN1CCCCC1)=N\O	nt	i
O=C(c1cc(-c2cccc(Cl)c2)nc2ccccc12)N1CCCC1	-8.1	-8.1*
C(=N\N(c1ccccc1)c1ccccc1)/c1ccccn1	-6.2	-6.2*
Cc1cc(-c2ccc(S(=O)(=O)N3CCN(c4cccc(C)c4C)CC3)s2)on1	nt	i
CCOC(=O)C1(CC2CC2)CCN(C(=O)c2cc(C3CC3)nc3ccccc23)CC1	nt	i
CCOP(=O)(c1ccccc1)c1nc(-c2ccccc2Cl)oc1N1CCCCC1 (centres undefined)	-5.6	-5.6*
Cc1ccc(S(=O)(=O)NCCNc2ccc([N+](=O)[O-])cc2C(F)(F)F)cc1	nt	i
CC(=O)C1=C(c2ccccc2)NC(=O)NC1c1ccccc1OCC#N (centres undefined)	nt	i
Cc1nn(C(C)(C)C)c(OC(=O)c2cccs2)c1Sc1ccccc1	-8	-8*
CCOC(=O)N1CCC(NC(=O)CSCc2nc(-c3ccc(OC)cc3)oc2C)CC1	nt	i
N#Cc1c(-c2ccccc2)c(-c2ccccc2)n(Cc2ccco2)c1NC(=O)c1cccs1	-6.3	-6.3*
O=S(=O)(Nc1ccc(Cc2ccncc2)cc1)c1cccs1	0.96	i
CCOC(=O)C1CCN(Cc2cnc(Oc3ccc(C(C)(C)C)cc3)s2)CC1	nt	i
COc1ccc(C(CNC(=O)COc2ccc(C)c(C)c2)N2CCCCC2)cc1 (centres undefined)	nt	i
COc1ccc(CN(C)CC2CCCN(CCc3ccc(Cl)cc3)C2)cc1OC (centres undefined)	nt	i
O=C1c2cccc(OCc3ccc(F)cc3)c2CCN1Cc1ccccc1	-6.5	-6.5*
Cc1ccc2oc(C(=O)N(C)Cc3ccon3)c(C)c2c1	1.3	i
COc1ccccc1C(=O)NC(CCSC)C(=O)OC(C)C(N)=O (centres undefined)	1.4	i
CCOC(=O)C1=C(N)OC2=C(C(=O)CC(C)(C)C2)C1c1ccoc1 (centres undefined)	0.89	i
C=CCn1c(SCC)nc2sc3c(c2c1=O)CCc1ccccc1-3	nt	i
SMILES	KCNQ2 enhance	KCNQ2 inh
O=C(NCCCN1CCCCC1)c1ccc(CS(=O)c2ccc(F)cc2)o1 (centres undefined)	1.4	i
Oc1ccc(Br)cc1-c1cc(-c2ccco2)[nH]n1	nt	i
Fc1ccc2nc(Nc3nc4c(F)cccc4s3)sc2c1	14*	i
c1ccc(Oc2cnc3ccccc3n2)cc1	2.2	i
Cc1nc2c(c(=O)n1CCC(C)C)c1nc3ccccc3nc1n2Cc1ccc2c(c1)OCO2	-6.3	-6.3*
Cc1ccccc1OCc1nnc(SCC(=O)NCc2ccccc2)n1C	nt	i
COc1ccc(CCNc2nc3ccccc3n3cnnc23)cc1OC	0.26	i
COc1cccc(-c2noc(C3CCCN(S(=O)(=O)c4cccc(Cl)c4C)C3)n2)c1 (centres undefined)	-6	-6*
COc1cc(CN2CCC(n3nccc3NC(=O)c3ccc4c(c3)OCO4)CC2)ccc1O	0.19	i
CSCCC(NS(=O)(=O)c1ccc(C)cc1)C(=O)N1CCN(C(c2ccccc2)c2ccccc2)CC1 (centres undefined)	nt	i
COc1cccc(OCc2nnc(SCC(=O)NCc3ccco3)n2CCc2ccccc2)c1	-6.8	-6.8*
COc1ccccc1N1CCN(/N=C/c2ccc(Cl)c([N+](=O)[O-])c2)CC1	-6.1	-6.1*
CN(Cc1ccccc1)C(=O)c1nc2ccccn2c1CN1CCc2sccc2C1	-5.9	-5.9*
O=C1CSC(c2cccs2)N1c1ccccc1 (centres undefined)	0.72	i
O=C(/C=C/c1ccccc1)N1CCC(Cc2ccccc2)CC1	nt	i
Cc1cc(Cl)ccc1OCC(=O)N1CCCN(C(=O)COc2ccc(Cl)cc2C)CC1	nt	i
CCC1(c2ccc(Cl)cc2)NC(=S)N(c2ccc(C)cc2)N1 (centres undefined)	17*	i
COc1ccccc1C(CCNCc1ccc(N(C)C)cc1)c1ccc(OC(C)C)cc1 (centres undefined)	nt	i
CN(Cc1ccccc1)C(=O)COc1ccccc1Cl	nt	i
